# Assay results reported in PubChem BioAssay (Tox21).
# Values joined by “and” are separate entries in the source; they are usually repeats but may differ in a detail not shown here. Identical values can stand only once. Inconclusive results are not listed. A call without a number means that no potency is given here. Unmarked numbers belong to inactive results. Active and inactive are the calls of the source. Calls come from the whole dose curve; as a rule, active = well fitted curve in the direction sought with a large enough effect in the repeat runs; inconclusive = weak or mixed curves; inactive = no such curve, though single readings can be large; an effect the other way counts as inactive or inconclusive.
# Key:
# [1] = target: Cytochrome P450 2C9 (Homo sapiens) (UniProt P11712); experiment: Cytochrome P450 Family 2 Subfamily C Member 9 (CYP2C9) small molecule antagonists: luciferase reporter qHTS assay (AID 1671198); for activity change, negative = inhibition: series mostly up to about 120 µM
# Sequence of Cytochrome P450 2C9 (Homo sapiens) (P11712 whole entry, looked up): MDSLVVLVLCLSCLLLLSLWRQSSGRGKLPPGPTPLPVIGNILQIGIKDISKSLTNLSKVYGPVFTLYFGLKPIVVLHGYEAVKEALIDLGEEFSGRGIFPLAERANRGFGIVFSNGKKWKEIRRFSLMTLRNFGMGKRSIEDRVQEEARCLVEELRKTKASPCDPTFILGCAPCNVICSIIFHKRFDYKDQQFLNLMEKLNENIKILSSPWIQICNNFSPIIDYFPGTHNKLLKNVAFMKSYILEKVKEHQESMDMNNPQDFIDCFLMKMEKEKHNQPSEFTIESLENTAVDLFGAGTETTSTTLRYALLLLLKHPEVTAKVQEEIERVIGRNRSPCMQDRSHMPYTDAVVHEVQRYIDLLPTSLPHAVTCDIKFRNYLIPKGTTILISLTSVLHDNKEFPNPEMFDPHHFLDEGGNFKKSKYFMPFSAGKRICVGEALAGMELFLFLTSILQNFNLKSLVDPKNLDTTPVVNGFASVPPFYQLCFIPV
# Outline: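 CYP2C9 activity was measured with a P450-Glo proluciferin substrate. Enzyme–substrate mix was held with compound for 10 min at room temperature, then NADPH regeneration solution was added for 1 h at 37C. Luciferin product was read as luminescence.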
# [2] = target: Cytochrome P450 1A2 (Homo sapiens) (UniProt P05177); experiment: Cytochrome P450 Family 1 Subfamily A Member 2 (CYP1A2) small molecule antagonists: luciferase reporter qHTS assay (AID 1671199); for activity change, negative = inhibition: series mostly up to about 120 µM
# Sequence of Cytochrome P450 1A2 (Homo sapiens) (P05177 whole entry, looked up): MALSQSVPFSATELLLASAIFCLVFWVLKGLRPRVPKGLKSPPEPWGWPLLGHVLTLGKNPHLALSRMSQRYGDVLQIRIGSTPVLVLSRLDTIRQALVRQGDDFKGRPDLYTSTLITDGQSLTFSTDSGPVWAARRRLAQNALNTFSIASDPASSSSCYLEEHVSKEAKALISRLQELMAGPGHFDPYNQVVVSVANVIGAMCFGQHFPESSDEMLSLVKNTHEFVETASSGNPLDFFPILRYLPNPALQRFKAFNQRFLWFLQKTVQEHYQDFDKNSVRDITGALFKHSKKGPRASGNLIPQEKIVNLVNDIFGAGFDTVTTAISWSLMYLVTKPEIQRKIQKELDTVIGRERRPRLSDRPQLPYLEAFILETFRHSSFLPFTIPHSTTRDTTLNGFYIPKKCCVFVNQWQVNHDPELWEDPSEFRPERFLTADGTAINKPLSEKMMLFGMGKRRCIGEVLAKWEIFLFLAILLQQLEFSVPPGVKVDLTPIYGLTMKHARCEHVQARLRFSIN
# Outline: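 Luminescence from luciferin formed by CYP1A2 from a proluciferin substrate, read 20 min after detection reagent. Compound was pre-incubated 10 min with enzyme-substrate, and reaction started with NADPH regeneration solution for 1 h at room temperature; furafylline control.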
# [3] = target: Voltage-gated inwardly rectifying potassium channel KCNH2 (Homo sapiens) (UniProt Q12809); experiment: Human Ether-a-go-go-Related Gene (hERG) channel small molecule antagonists: fluorescence cell-based qHTS assay (AID 1671200);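 for activity change, negative = inhibition: hERG-expressing U2OS cells given a thallium stimulus after FluxOR II dye loading; series mostly up to about 77 µM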
# Sequence of Voltage-gated inwardly rectifying potassium channel KCNH2 (Homo sapiens) (Q12809 whole entry, looked up): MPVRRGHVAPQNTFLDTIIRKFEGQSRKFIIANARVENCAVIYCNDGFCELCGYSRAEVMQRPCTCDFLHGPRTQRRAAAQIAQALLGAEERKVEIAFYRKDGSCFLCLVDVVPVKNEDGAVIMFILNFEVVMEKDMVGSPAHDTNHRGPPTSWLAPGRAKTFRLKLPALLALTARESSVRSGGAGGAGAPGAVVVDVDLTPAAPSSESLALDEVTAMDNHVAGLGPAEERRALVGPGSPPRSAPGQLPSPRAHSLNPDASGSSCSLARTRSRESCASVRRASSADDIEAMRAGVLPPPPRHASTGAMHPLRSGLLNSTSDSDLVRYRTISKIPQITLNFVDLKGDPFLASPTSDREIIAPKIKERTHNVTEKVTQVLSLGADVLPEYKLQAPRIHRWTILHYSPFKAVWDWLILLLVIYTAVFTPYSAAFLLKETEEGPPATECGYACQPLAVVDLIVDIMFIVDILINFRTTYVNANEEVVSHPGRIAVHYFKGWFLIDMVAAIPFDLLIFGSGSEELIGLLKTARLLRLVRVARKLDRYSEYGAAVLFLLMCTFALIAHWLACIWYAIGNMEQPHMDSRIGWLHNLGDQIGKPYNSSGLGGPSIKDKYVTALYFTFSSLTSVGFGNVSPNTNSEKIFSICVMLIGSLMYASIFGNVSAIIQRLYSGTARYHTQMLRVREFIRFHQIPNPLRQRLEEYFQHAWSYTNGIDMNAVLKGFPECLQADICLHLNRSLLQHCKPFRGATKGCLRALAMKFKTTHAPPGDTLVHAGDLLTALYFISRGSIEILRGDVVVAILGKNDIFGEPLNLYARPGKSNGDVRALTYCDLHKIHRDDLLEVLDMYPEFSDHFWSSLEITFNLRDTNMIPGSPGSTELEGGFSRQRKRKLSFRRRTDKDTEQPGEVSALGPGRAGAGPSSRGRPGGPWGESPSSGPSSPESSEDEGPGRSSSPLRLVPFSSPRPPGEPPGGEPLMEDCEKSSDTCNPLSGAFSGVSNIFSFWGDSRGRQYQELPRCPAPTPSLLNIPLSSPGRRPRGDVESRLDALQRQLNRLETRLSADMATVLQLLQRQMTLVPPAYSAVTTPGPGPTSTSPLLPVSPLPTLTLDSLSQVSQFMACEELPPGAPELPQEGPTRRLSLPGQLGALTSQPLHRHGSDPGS
# Outline: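 Measured: Tl+ flux via fluorescence (480/540 nm) in hERG-expressing U2OS cells after 1 h dye loading at room temperature.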
# [4] = target: Cytochrome P450 3A4 (Homo sapiens) (UniProt P08684); experiment: Cytochrome P450 Family 3 Subfamily A Member 4 (CYP3A4) small molecule antagonists: luciferase reporter qHTS assay (AID 1671201); for activity change, negative = inhibition: series mostly up to about 120 µM
# Sequence of Cytochrome P450 3A4 (Homo sapiens) (P08684 whole entry, looked up): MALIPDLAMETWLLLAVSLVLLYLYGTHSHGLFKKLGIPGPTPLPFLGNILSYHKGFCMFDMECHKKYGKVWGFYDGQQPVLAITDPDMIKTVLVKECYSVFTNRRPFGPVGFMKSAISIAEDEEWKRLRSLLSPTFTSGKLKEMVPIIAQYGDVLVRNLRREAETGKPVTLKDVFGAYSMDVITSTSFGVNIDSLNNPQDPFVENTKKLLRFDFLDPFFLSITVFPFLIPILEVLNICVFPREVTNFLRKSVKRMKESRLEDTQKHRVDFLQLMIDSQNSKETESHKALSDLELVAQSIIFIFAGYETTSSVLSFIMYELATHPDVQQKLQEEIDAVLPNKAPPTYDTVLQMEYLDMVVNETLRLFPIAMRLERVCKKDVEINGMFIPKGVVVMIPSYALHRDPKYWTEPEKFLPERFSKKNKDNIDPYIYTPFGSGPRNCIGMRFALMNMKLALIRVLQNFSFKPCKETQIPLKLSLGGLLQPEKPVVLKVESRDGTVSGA
# Outline: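 Setup: enzyme-substrate mix, compound pin transfer, 10 min RT. Reaction: NADPH regeneration solution, 1 h RT. Readout: detection reagent stops turnover, luminescence measured after 20 min, expressed in relative luminescence units.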
# Note: nearly all actives have a fitted effect of over 50% in size.
# Potency is the fitted concentration of half-maximal effect.
SMILES,Potency [1],Potency [2],Potency [3],Potency [4],"activity change, negative = inhibition [1]","activity change, negative = inhibition [2]","activity change, negative = inhibition [3]","activity change, negative = inhibition [4]"
Nc1ccc(C(=O)O)c(O)c1,inactive,inactive,inactive,inactive,,,,
Cc1ccc(C(=O)O)cc1,inactive,inactive,inactive,inactive,,,,
O=C(/C=C/c1ccc(O)c(O)c1)O[C@@H](C(=O)O)[C@@H](OC(=O)/C=C/c1ccc(O)c(O)c1)C(=O)O,inactive,inactive,inactive,inactive,,,,
CCCNCCC,inactive,inactive,inactive,inactive,,,,
COc1ccc(-c2coc3cc(O)ccc3c2=O)cc1,0.252 µM (active),12.6 µM (active),inactive,inactive,,,,
CC1(C)CCC[C@]2(C)[C@H]3CC(=O)O[C@]3(C)CC[C@@H]12,39.9 µM (active),44.8 µM (active),38.9 µM (active),31.7 µM (active),,,,
CCCCCCOC(=O)C(C)CC (stereo not drawn),inactive,inactive,inactive,inactive,,,,
CCCC(=O)OCCc1ccccc1,inactive,inactive,inactive,inactive,,,,
O=C(O)Cc1ccc2c(c1)C(=O)c1ccccc1CO2,inactive,inactive,inactive,inactive,,,,
Cc1nc(-c2ccc(Cl)cc2)oc1COC(C)(C)C(=O)O,inactive,inactive,inactive,inactive,,,,
c1cnccn1,inactive,36.8 µM (active),inactive,inactive,,,,
C[C@H]1NCc2cc(-c3ccc4c(=O)c(C(=O)O)cn(C5CC5)c4c3OC(F)F)ccc21,,,,,0.717% [at 23.6 µM],13.9% [at 23.6 µM],-3.88% [at 15.8 µM],10.5% [at 23.6 µM]
CC[N+](CC)(CC)CCOc1ccc(/C=C/c2ccccc2)cc1,inactive,inactive,8.49 µM (active),inactive,,,,
Cc1c(N)cccc1C(F)(F)F,inactive,13.8 µM (active),inactive,inactive,,,,
OC[C@@H](O)[C@@H](O)CO,inactive,inactive,inactive,inactive,,,,
COC1=C(OC)C(=O)C(CCCCCCCCCCO)=C(C)C1=O,11 µM (active),15.5 µM (active),inactive,inactive,,,,

SMILES,Potency [1],Potency [2],Potency [3],Potency [4],"activity change, negative = inhibition [1]","activity change, negative = inhibition [2]","activity change, negative = inhibition [3]","activity change, negative = inhibition [4]"
O=C(c1ccc(O)c(O)c1)c1ccc(O)cc1O,inactive,31.7 µM (active),inactive,5.63 µM (active),,,,
C/C=C/C=C/COC(=O)C(C)C,63.3 µM (active),35.6 µM (active),inactive,28.3 µM (active),,,,
CC(C)=CCNc1ncnc2c1ncn2[C@@H]1O[C@H](CO)[C@@H](O)[C@H]1O,inactive,inactive,inactive,inactive,,,,
CCc1ccc(Br)cc1,inactive,inactive,inactive,inactive,,,,
CN(C)C(=O)COC(=O)Cc1ccc(OC(=O)c2ccc(N=C(N)N)cc2)cc1,inactive,inactive,inactive,inactive,,,,
CC(C)(C)c1csc(-c2cc3cc(OCc4ccccc4CC(=O)O)ccc3o2)n1,56.4 µM (active),inactive,inactive,inactive,,,,
Cc1cc(C)c(/C=C2\C(=O)Nc3ccccc32)[nH]1,11 µM (active),1.44 µM (active),inactive,inactive,,,,
Oc1ccccc1O,inactive,inactive,inactive,inactive,,,,
NC(=O)c1cccc([N+](=O)[O-])c1,inactive,35.4 µM (active),inactive,inactive,,,,
CCN(CCN)c1cccc(C)c1,40.3 µM (active) and 56.4 µM (active),11.4 µM (active) and 20 µM (active),24.5 µM (active),12.7 µM (active) and 35.6 µM (active),,,,
CCCCC/C=C\C/C=C\CCCCCCCC(=O)O,35 µM (active) and 31.7 µM (active),inactive,inactive,39.9 µM (active),,,,
OC[C@H]1O[C@H](O[C@H]2O[C@H](CO)[C@@H](O)[C@H](O)[C@H]2O)[C@H](O)[C@@H](O)[C@@H]1O,inactive,63.7 µM (active),inactive,inactive,,,,
CCCC1CCC(=O)CC1,inactive,inactive,inactive,inactive,,,,
Cl[Si](Cl)(c1ccccc1)c1ccccc1,23 µM (active),64.8 µM (active),inactive,5.14 µM (active),,,,
O=C(O)c1cccc(C(F)(F)F)c1,79.6 µM (active),inactive,inactive,inactive,,,,
CCc1oc2ccccc2c1C(=O)c1cc(I)c(O)c(I)c1,1.38 µM (active),inactive,inactive,inactive,,,,
